Compound activity: PubChem BioAssay, several laboratories
PAX8 inh HTS – inhibitors of PAX8 transcriptional activity in RMG-I cells. RMG-I TPO-luciferase reporter, SteadyGlo, 24 h. inhibition, % at 12.6 µM. 360,000 compounds, 1.2% hits;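 active = mean replicate inhibition at least 60% with every replicate also reaching 60%; inconclusive = only one of the two criteria is met; inactive = mean below 60% and not all replicates reaching 60%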;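 note: luciferase light reporting Pax8 driven TPO promoter activity; plate controls were median of neutral control wells for no effect and mitoxantrone controls for full effect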
EWS-Fli inh – blocks EWS/Fli oncoprotein-driven transcription | A673 NR0B1-luciferase reporter, viability-normalised | 350,000 compounds, 0.67% hits | inhibition, % at 12.6 µM;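 active = mean inhibition of at least 50% after viability correction, with every replicate also passing that limit; inconclusive = mean reaches 50% but only one of two replicates passes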;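 note: firefly luciferase signal divided by Alamar Blue viability fluorescence both relative to DMSO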
TROY signal inh – blocks TROY-dependent signaling in reporter cells. Q293 LMP1-TROYcd NF-kB luciferase reporter, 4 h. 360,000 compounds, 0.98% hits. inhibition, % at 10 µM;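 active = compounds whose plate-normalised and pattern-corrected inhibition of the luciferase reporter signal at the single screening dose is 50% or more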
TWEAK-Fn14 inh – inhibitors of TWEAK-Fn14 interaction signaling; TWEAK-stimulated Fn14 reporter cells, luciferase luminescence, 8 h; inhibition, % at 10 µM; 360,000 compounds, 2% hits; AID 1159606; in the data active = inhibition above about 50%
LGR2 antag – Drosophila LGR2 receptor signaling inhibition; 380,000 compounds, 0.35% hits; HEK293 LGR2, CRE-luciferase, bursicon-stimulated, 4 h; inhibition, % at 9.99 µM;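 active = drop in luminescence signal, shown as inhibition above about 50% in the replicate tests, limit read from the data, passing the limit was not always enough; inconclusive = probably only some replicates passing the limit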;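 note: agonist challenge used bursicon conditioned medium at about half maximal strength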
Starred values were filed as active, the others as inactive; ? = inconclusive; / = no result given; ! = not active in a repeat. A selection: hits, their analogues and other compounds. The true share with any hit is near 2.8%.

SMILES	PAX8 inh HTS	EWS-Fli inh	TROY signal inh	TWEAK-Fn14 inh	LGR2 antag
Cc1ccc(Sc2c([N+](=O)[O-])c(=O)n(C)c3ccccc23)cc1	-17.5	17.0	67.8*	-101.9	-2.4
C[C@H]1CN([C@@H](C)CO)C(=O)c2cc(NC(=O)c3ccncc3)ccc2O[C@H]1CN(C)S(C)(=O)=O	-2.0	0.9	/	/	6.6
Cc1nc(C(=O)Nc2ccccc2)sc1C1(C)CC(c2cccnc2)=NO1 (configuration not stated)	-45.8	-100.5	-62.4	-40.7	-27.1
C[C@H]1CN([C@@H](C)CO)C(=O)c2cccc(NC(=O)Nc3ccc(C(F)(F)F)cc3)c2O[C@@H]1CN(C)S(C)(=O)=O	-22.1	-18.0	/	/	3.6
COc1ccc(C(=O)CCN2CCN(c3ccccc3OC)CC2)cc1	83.2*	-4.2	10.9	10.1	-0.1
Cc1sc(N=Nc2ccc(N(C)C)cc2)[n+]([O-])c1C	-60.9	-67.6	62.8*	60.5*	-1.3
C[C@@H]1CCCCO[C@@H](CN(C)C(=O)CCC(F)(F)F)[C@H](C)CN([C@H](C)CO)C(=O)c2cc(NC(=O)c3ccccc3)ccc2O1	14.4	3.4	/	/	-10.8
Cc1noc(C)c1NC(=O)Nc1ccc2c(c1)C(=O)N([C@@H](C)CO)C[C@H](C)[C@@H](CN(C)Cc1ccc3c(c1)OCO3)O2	-7.0	-14.1	/	/	-4.8
COCC(=O)N[C@H]1CC[C@H](CC(=O)NCc2ccccc2OC)O[C@H]1CO	8.8	1.0	/	/	-6.8
Cn1cc(C(=O)c2ccc(Cl)cc2)cc1-c1nc2ccccc2n1C	/	/	56.8*	52.2*	/
COc1cc(/C=C2\CC/C(=C\c3cc(OC)c(OC)c(OC)c3)C2=O)cc(OC)c1OC	4.8	9.3	49.7	38.3	23.4
CCOC(=O)CS(=O)(=O)c1nc(-c2ccccc2)cc(C(F)(F)F)n1	/	/	38.5	35.0	/
O=C(Nc1nc(-c2cccs2)cs1)c1ccc(S(=O)(=O)N2CCCC2)cc1	/	/	65.6*	92.6*	/
O=C(Nc1cccc(C(F)(F)F)c1)Oc1ccc(Cl)c2cccnc12	14.2	12.6	47.9	74.0*	6.0
CC(=O)NC(c1ccc(Cl)cc1)c1ccc2cccnc2c1O (configuration not stated)	94.9*	43.6	26.4	18.8	/
COc1ccc(-c2cnc3c(c2)C(=O)N([C@H](C)CO)C[C@H](C)[C@@H](CN(C)S(C)(=O)=O)O3)cc1	/	-6.4	/	/	-0.2
Cc1ccc2ccc(C(Nc3ccccc3)c3ccccc3)c(O)c2n1 (configuration not stated)	70.2*	-15.3	/	/	-48.5
COC(=O)C1=C(C)N(c2ccc(Cl)cc2)/C(=C/c2ccc(O)cc2)C1=O	15.5	12.9	15.7	57.0*	31.9
C[C@@H]1CN([C@H](C)CO)C(=O)c2cccc(NS(=O)(=O)c3cn(C)cn3)c2O[C@@H]1CN(C)S(C)(=O)=O	/	-9.8	/	/	23.9
Cc1ccc[n+](CC(=O)/C=C2\N(C)c3ccccc3C2(C)C)c1	38.9	/	14.1	28.5	14.7
COc1ccc(OCCN(C)Cc2c(O)ccc3ccccc23)cc1	62.0*	8.2	24.4	19.6	-3.1
CC(=O)c1c(C)[nH]c(C(=O)OCC(=O)Nc2ccc(Cl)c(S(=O)(=O)N(C)C)c2)c1C	33.4	16.3	22.1	54.2*	15.4
O=C(NCc1ccccn1)[C@@H]1[C@@H](CO)[C@@H]2Cn3c(cccc3=O)[C@@H]2N1CCc1ccccc1	/	19.5	/	/	-4.0
N=c1c(C(=O)NCc2ccc(F)cc2)cc2c(=O)n3ccccc3nc2n1Cc1ccco1	/	/	58.5*	95.1*	/
CC(C)(C)C(=O)Nc1sc2c(c1C#N)CCC2	-2.8	-10.3	-3.1	-1.3	-9.1
SMILES	PAX8 inh HTS	EWS-Fli inh	TROY signal inh	TWEAK-Fn14 inh	LGR2 antag
CCCNC(=O)Nc1ccc2c(c1)C(=O)N(C)[C@H]1CC[C@@H](CC(=O)NCC3CCCCC3)O[C@H]1CO2	-0.8	4.1	/	/	-6.7
COc1cccc(-c2ccc(C3[C@@H]4CN(C(=O)c5cnccn5)C[C@H]3N4)cc2)c1 (some centres not stated)	-21.3	52.2*!	/	/	-6.1
COc1ccc(S(=O)(=O)N(C)C[C@@H]2OCCCC[C@@H](C)Oc3ccc(NS(=O)(=O)c4ccc(Cl)cc4)cc3C(=O)N([C@@H](C)CO)C[C@H]2C)cc1	66.2*	12.4	/	/	-9.2
O=S(=O)(c1ccc(-c2csc(Nc3ccc(Br)cc3)n2)cc1)N1CCCC1	23.9	/	36.3	60.9*	2.1
COc1cc2c(c(OC)c1OC)-c1ccc(OC)c(=O)cc1[C@@H](N(C)CC#CCO)CC2	77.1*	53.6*	-5.0	12.8	2.5
COc1cc(/C=C2\CC(C(C)(C)C)C/C(=C\c3cc(OC)c(OC)c(OC)c3)C2=O)cc(OC)c1OC (configuration not stated)	8.3	82.3*	12.1	64.2*	42.0
C=CCn1c(CSCc2ccc(C)cc2)nnc1SCC(=O)NCc1ccccc1	/	/	/	73.9*	-16.6
O=C(Nc1ccc(-c2nc3ccccc3s2)cc1)c1cc(-n2cnnc2)ccc1Cl	/	-9.6	53.2*	94.7*	-0.7
C[C@@H]1CCCCO[C@@H](CN(C)C(=O)Nc2ccc(C(F)(F)F)cc2)[C@H](C)CN([C@@H](C)CO)C(=O)c2cc(NC(=O)CCC(F)(F)F)ccc2O1	30.9	7.2	/	/	7.8
CCOc1ccc(N(CC(=O)Nc2ccccc2C)S(=O)(=O)c2c(C)noc2C)cc1	29.2	57.9*	19.1	22.9	2.9
COc1cc(NC(=O)Cc2cccs2)ccc1-n1cnnn1	/	/	/	91.1*	/
O=C(/C=C/c1cccc([N+](=O)[O-])c1)n1cnc2ccccc21	18.6	65.3*	20.4	102.6*	24.0
C[C@@H]1CN([C@@H](C)CO)C(=O)c2cccc(NC(=O)c3cnccn3)c2O[C@H]1CN(C)Cc1ccncc1	-5.1	1.5	/	/	-34.8
CCOC(=O)c1cn2nc(Oc3ccccc3)ccc2n1	-6.1	-11.6	-37.2	0.2	-21.4
COc1ccc(CN(C)C[C@@H]2Oc3c(NC(=O)c4ccncc4)cccc3C(=O)N([C@@H](C)CO)C[C@H]2C)cc1	5.2	-2.8	/	/	/
CN(C)C(=O)c1cccc(-c2cnc3c(NC=O)cc(-c4cccc(C(F)(F)F)c4)cn23)c1	/	12.7	34.3	63.4*	16.3
O=C(c1ccc(F)cc1)N1CCCCN2[C@@H](CO)[C@H](c3ccc(/C=C/c4ccccc4)cc3)[C@@H]2C1	3.4	18.4	/	/	20.0
COc1ccc(Cn2c(=O)[nH]c3cc(C(=O)N4CCN(c5ccccc5OC)CC4)ccc3c2=O)cc1	/	/	31.2	52.6*	/
O=C(Cc1ccccc1)NNC1=NS(=O)(=O)c2ccccc21	-0.6	7.7	-9.4	53.5*	21.2
Cc1cc(C(=O)COC(=O)c2ccncc2)c(C)n1Cc1ccco1	-18.4	-7.0	-9.3	59.5*	-27.0
C[C@@H]1CN([C@@H](C)CO)C(=O)c2cc(NC(=O)c3ccncc3)ccc2O[C@@H](C)CCCCO[C@@H]1CN(C)C(=O)NC1CCCCC1	-0.8	-4.4	/	/	-6.3
